Consider three compounds from PubChem BioAssay AID931 (National Center for Advancing Translational Sciences (NCATS), 2007).

Results filed as inconclusive are left out. The source made the active and inactive calls. The call rests on the fitted dose curve; in most records, active means well fitted cell-killing curve with a large enough effect; inconclusive means small, poorly fitted or top-dose-only effect; inactive means flat fitted curve, though single readings scatter.

A short description of this experiment: Confirmation and Secondary Assay for Modulators of Hemoglobin Beta Chain Splicing at IVS2 654 locus: Cytotoxicity. The settings on record: HBB IVS2-654 splicing reporter cells. The text has this: NIH Chemical Genomics Center [NCGC]
NIH Molecular Libraries Screening Centers Network [MLSCN]
PI Name: Dr. Ryszard Kole
Modulation of Alternative Splicing as Therapy
Abnormal splicing is associated with a number of diseases, including cancer and genetic diseases such as cystic fibrosis, muscular dystrophy and beta-thalassemia. Alteration of disease associated splicing patterns provides a promising target for treatment. […] Mutations in the second intron of the b-globin gene at positions 654 or 705 are clinically relevant and cause mis-splicing which results in an out of frame gene product.
Examination of toxicity of select compounds in EGFP-654 HeLa Cells
HeLa cell lines were stably transfected with a construct in which the EGFP (enhanced green fluorescent protein) cDNA was interrupted by the second intron of the beta-globin gene (IVS2-654). The ISV2 intron contains mutations which cause mis-splicing of EGFP and premature termination of EGFP which results in a nonfluorescent protein product. […] Expression of the transgene was driven by the CMV promoter. Compounds, and related structures identified in the primary screen as potential splicing modulation were examined for their effects on cell toxicity in this follow up assay .
NCGC Assay Protocol Summary:
Toxicity Screening. Freshly thawed HeLa EGFP-654 cells were seeded in 5 ul of optimem media (Invitrogen) containing 2 % fetal calf serum (Hyclone) and 1x penicillin/streptomycin (Invitrogen) at a concentration of 500 cells per well in 1536-well plates. Cells were incubated overnight at 37C in 5% CO2. The next day, cells were treated with DMSO, 500 nM antisense ISV2 654 PNA control oligo, or library compound and allowed to grow at 37C in 5% CO2 for 2 days. Cells were treated with 5 ul/well of freshly prepared ATPlite (Perkin Elmer) and cells were allowed to lyse at room temperature for 5 minutes. Luminescence was captured on an Viewlux CCD imager (Perkin Elmer) using a 15 second integration time and cell death was measured by comparing compound treatments to DMSO treatment (no cell death). […]
Regarding `[Cl-].[Cl-].[Hg+2]`, the Potency was 0.398 µM (active).

With `CC(=O)[O][Hg][c]1ccccc1`, the Potency is 12.6 µM (active).

Turning to `O=c1[nH]cc(F)c(=O)[nH]1`, the Potency is 12.6 µM (active).
